Activity calls are given as the source filed them. Rule for the calls: active = hit-call score of the fitted dose curve at least 0.9, where 1 is the maximum; inactive = score below 0.9.

For orientation: AC50 means the midpoint of the concentration-response curve, whichever way the signal moves.

Read-out in the assay: Cytochrome P450 (CYP1A1), CYP1A1 (gene 1543)
In words: LTEA_HepaRG_CYP1A1: Life Technologies and Expression Analysis (LTEA) Assay for Cytochrome P450 (CYP1A1) using HepaRG (AID 2283454). The note with it: mRNA level, 48 h; actives raise or lower the signal. On the procedure: LTEA_HepaRG is a cell based, multiplexed-readout assay that uses HepaRG, a human liver cell line, with measurements taken at 48 hours after chemical dosing on a 96-well plate.LTEA_HepaRG_CYP1A1 is one of 102 assay component(s) measured in the LTEA HepaRG cell culture assay. It is a marker of NR mediated metabolism.Data from the assay component LTEA_HepaRG_CYP1A1 was analyzed into 1 endpoint. This assay endpoint, LTEA_HepaRG_CYP1A1, was analyzed with bidirectional fitting relative to DMSO as the negative control and baseline of activity. Using a type of inducible reporter, measures of mRNA induction for gain or loss-of-signal activity can be used to understand regulation of transcription factor activity. To generalize the intended target to other relatable targets, this assay endpoint is annotated to the cyp intended target family, where the subfamily is xenobiotic metabolism.
A total of 1060 chemcials from the ToxCast library were tested in eight-point concentration-response experiments. Cell culture and cytotoxicity assays were conducted at Thermo Fisher Scientific's Custom Services facility (Madison, WI). A single lot of human HepaRG cells (Thermo Fisher Scientific, Frederick, MD) was used for the cell culture experiments. 96-well format collagen type I coated plates of human HepaRG cells were prepared using established methods. Briefly, cryopreserved HepaRG cells were thawed, plated at a density of approximately 100,000 cells/well in HepaRG Thaw, Plate, and General Purpose media (HPRG770, Thermo Fisher Scientific), and incubated for 48 hours. 0.5% DMSO was selected as vehicle control to balance the requisite need of DMSO in HepaRG cultures to maintain differentiation (for example, baseline metabolism, proportions of hepatocytes vs. cholangiocytes), while enabling further hepatic receptor pathway activation (for example, PXR and CAR) in response to chemical exposure. 48 hours after plating, the culture medium was replaced with HepaRG Serum-Free Incudtion Media. Cells were exposed to each test chemical in duplicate and maintained in CO2 incubators for another 48 hours. Chemical plates were thawed to room temperature and 200x concentrations of treatment groups were prepared. 8-point conentration-reponse curves were made with the highest exposure at 100 uM, followed by half-log dilutions, all in 0.5% DMSO. Each test plate contained variouse controls, induction positive controls (1mM phenobarbital), cytotoxicity positive controls ([…] aflatoxin B1), vehicle controls (0.5% DMSO), and total lysis controls (0.5% DMSO). Cell morphology images were taken using an Essen IncuCyte FLR automated microscope, with six 96-well plates imaged in about 24 minutes. Images were captured and exported and JPEG files. Spent culture media was transfered to black-well plates for the LDH assay, and remaining media was sorted at -80 C for later use. Cells were treated with RLT buffer and frozen until shipped for gene expression analysis. Total RNA was isolated from the cell suspension in 75 uL of Buffer RLT (Qiagen, Germantown, MD 20874) by Quintiles/Expression Analysis (Durham, NC) using a custom isolation procedure. Total RNA from each plate well was transferred to a preamplification plate. Fluidigm's 96.96 Dynamic ArrayTM (Fluidigm, Amsterdam, the Netherlands) technology was used for gene expression analyses by quantitative reverse transcription polymerase chain reaction (qRT-PCR, performed by Quintiles/Expression Analysis, Durham, NC)89. Standard TaqManTM Assays (Applied Biosystems/ThermoFisher Scientific, Foster City, CA) were used to assess the expression of 93 genes selected based on their selectivity and sensitivity to important hepatic receptors known to be modulated by environmental chemicals; importance in human hepatocyte functionality; and hepatotoxicity. […]
In the case of `NC(=O)N(O)[C@@H]1COc2cc(OCc3ccccc3)ccc21`, the AC50 is 40.2 µM (active).

For `CC[C@H](C)C(=O)O[C@H]1C[C@H](O)C=C2C=C[C@H](C)[C@H](CC[C@@H](O)C[C@@H](O)CC(=O)O)[C@H]21`, the AC50 is 9.15 µM (active).

Consider `OC[C@H]1O[C@@H]2O[C@H]3[C@H](O)[C@@H](O)[C@@H](O[C@H]4[C@H](O)[C@@H](O)[C@@H](O[C@H]5[C@H](O)[C@@H](O)[C@@H](O[C@H]6[C@H](O)[C@@H](O)[C@@H](O[C@H]7[C@H](O)[C@@H](O)[C@@H](O[C@H]1[C@H](O)[C@H]2O)O[C@@H]7CO)O[C@@H]6CO)O[C@@H]5CO)O[C@@H]4CO)O[C@@H]3CO`, for which the half-maximal activity concentration (AC50) was 26.2 µM (active).

Consider `O=S1(=O)CCCO1`, for which the molecule was called inactive.

On to `CCCCCCCC/C=C\CCCCCCCC(=O)OC[C@@H](O)[C@H]1OC[C@H](O)[C@H]1O`, for which the call was inactive.

For the molecule `NNC(=O)c1ccncc1`, the AC50 was 22 µM (active).

As to `O=c1[nH]cnc2c1ncn2[C@H]1CC[C@@H](CO)O1`, the outcome was inactive.

As for `OC(Cn1cncn1)(Cn1cncn1)c1ccc(F)cc1F`, the molecule was called inactive.

Turning to `O=C(O)c1ccc2c(c1)nc(C(=O)NC1CCN(C3CC3)CC1)n2Cc1cc(-c2ccc(Cl)s2)on1`, the AC50 was 12 µM (active).

On to `CCCCC(CC)C(=O)OCCOCCOCCOC(=O)C(CC)CCCC` (stereo not given), for which the result was inactive.

As for `OCC(CO)(CO)CO`, the call was inactive.

With `CC(C)CCCCCCOC(=O)C1CCCCC1C(=O)OCCCCCCC(C)C` (stereo not given), the AC50 is 75.6 µM (active).

Turning to `C[C@]12C=CC(=O)C=C1CC[C@H]1[C@@H]3C[C@@H](O)[C@](O)(C(=O)CO)[C@@]3(C)C[C@H](O)[C@@]12F`, the AC50 was 50 µM (active).

For the molecule `Cn1cc[nH]c1=S`, the AC50 is 37.4 µM (active).

For `COc1cc(C(C)C)c2c(c1)S(=O)(=O)N(COc1cc(=O)n3cccc(OCCN4CCCCC4)c3n1)C2=O`, the molecule was called inactive.

Consider `CCc1ccc(O)c(C(C)(C)C)c1`, for which the concentration at half-maximal activity (AC50) was 50 µM (active).

With `c1ccc2c(c1)-c1cccc3c1c-2cc1ccccc13`, the AC50 was 0.851 µM (active).

Consider `c1ccc2cc3ccccc3cc2c1`, for which the AC50 was 10.5 µM (active).

Turning to `CCCCN1C(=O)[C@@H]([C@H](O)C2CCCCC2)NC(=O)C12CCN(Cc1ccc(Oc3ccc(C(=O)O)cc3)cc1)CC2`, the half-maximal activity concentration (AC50) is 2.16 µM (active).

`CCCOc1ccc(S(=O)(=O)N2CCN(CC)CC2)cc1-c1nc2c(CC)n(Cc3ccccn3)nc2c(=O)[nH]1`: the concentration at half-maximal activity (AC50) is 59.8 µM (active).

As to `C=CN1CCCC1=O`, the AC50 was 50 µM (active).

Regarding `COS(C)(=O)=O`, the call was inactive.

For `c1ccc(C(O[C@@H]2CCCN(CCc3ccc4c(c3)OCO4)C2)c2ccccc2)cc1`, the AC50 was 13.2 µM (active).

Consider `O=C1CN(N=Cc2ccc([N+](=O)[O-])o2)C(=O)N1`, for which the molecule was called inactive.

As to `CCCCCCCCCCCCCCO`, the AC50 is 50 µM (active).

`CCCCCCCCCC`: the AC50 is 50 µM (active).

In the case of `C[C@@H](Oc1ccc(CNC(=O)c2cccnc2Oc2ccc3c(c2)OCO3)c(F)c1)C(=O)O`, the molecule was classed as inactive.

Regarding `CCc1cccc(CC)c1N`, the concentration at half-maximal activity (AC50) was 50 µM (active).

On to `CC(C)C(=O)Nc1ccc([N+](=O)[O-])c(C(F)(F)F)c1`, for which the concentration at half-maximal activity (AC50) is 11.3 µM (active).

For `CCCCCCCCN(C)C`, the molecule was called inactive.

In the case of `Cn1c(=O)c2[nH]cnc2n(C)c1=O`, the molecule was classed as inactive.

For the molecule `CCCCCCOC(=O)CC(CC(=O)OCCCCCC)(OC(=O)CCC)C(=O)OCCCCCC`, the molecule was classed as inactive.

In the case of `CCn1nc(C)c2c1C(=O)NCC(c1ccc(O)cc1)=N2`, the concentration at half-maximal activity (AC50) was 40 µM (active).

Consider `O=C(O)c1cccc(C(=O)O)c1`, for which the AC50 was 50 µM (active).

Turning to `COCc1nnc(-c2ccc[n+]([O-])c2)n1-c1c(Cl)c(Cl)cc2[nH]c(=O)c(=O)[nH]c12`, the AC50 was 50 µM (active).

Take `O=C(NO)C1(NS(=O)(=O)c2ccc(Oc3ccc(F)cc3)cc2)CCOCC1`: the outcome was inactive.

As to `Cc1ncc([C@@H](CCCCCCc2ccc3c(n2)NCCC3)CC(=O)O)cn1`, the AC50 is 50 µM (active).

Regarding `CC(=O)c1ccccc1`, the AC50 is 76.7 µM (active).

Take `CCCCCOC(C)=O`: the call was inactive.

Turning to `OCCOCCOCCO`, the AC50 is 84.1 µM (active).

Source of the values: PubChem BioAssay (EPA / NIEHS).
